Bioassay records (PubChem BioAssay)
The list is not random: actives were taken first. Their share in the collection is about 1.6%.
KCNQ2 inh: inhibitors of rat KCNQ2 potassium channel; O88943; CHO-K1 KCNQ2, FluxOR thallium flux, 20 min; stronger effect = lower value; B-score at 10 µM; 1.1% of 310,000 active;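 active means fluorescence ratio B-score at most minus 3 library SDs, with starting brightness B-score within 2 library SDs, cut at about -5.5 in these data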
Target sequence (O88943 whole entry, looked up): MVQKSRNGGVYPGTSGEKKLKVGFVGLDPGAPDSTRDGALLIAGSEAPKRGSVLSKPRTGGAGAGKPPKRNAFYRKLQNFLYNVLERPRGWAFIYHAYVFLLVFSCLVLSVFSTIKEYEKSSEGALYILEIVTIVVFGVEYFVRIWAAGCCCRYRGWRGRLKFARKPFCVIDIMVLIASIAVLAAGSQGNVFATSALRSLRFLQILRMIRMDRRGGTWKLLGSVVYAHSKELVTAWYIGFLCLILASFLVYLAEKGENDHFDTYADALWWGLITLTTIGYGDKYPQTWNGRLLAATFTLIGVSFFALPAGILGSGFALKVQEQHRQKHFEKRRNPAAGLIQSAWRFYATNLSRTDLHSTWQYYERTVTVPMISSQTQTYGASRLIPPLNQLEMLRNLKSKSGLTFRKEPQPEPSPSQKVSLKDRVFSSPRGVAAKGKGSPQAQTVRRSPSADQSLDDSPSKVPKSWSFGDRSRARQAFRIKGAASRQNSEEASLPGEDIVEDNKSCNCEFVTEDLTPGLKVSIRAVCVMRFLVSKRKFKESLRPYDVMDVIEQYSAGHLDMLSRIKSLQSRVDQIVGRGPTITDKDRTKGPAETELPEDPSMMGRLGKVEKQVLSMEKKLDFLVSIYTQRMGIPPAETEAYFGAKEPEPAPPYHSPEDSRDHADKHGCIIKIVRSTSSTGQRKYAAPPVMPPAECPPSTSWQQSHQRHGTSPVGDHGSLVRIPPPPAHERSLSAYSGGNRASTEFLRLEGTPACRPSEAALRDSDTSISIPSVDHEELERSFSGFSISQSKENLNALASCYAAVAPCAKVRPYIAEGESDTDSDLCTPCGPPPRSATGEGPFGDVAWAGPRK
KCNQ2 pot: KCNQ2 (rat) channel potentiation; O88943; CHO-K1 KCNQ2, FluxOR thallium flux fluorescence; stronger effect = higher value; B-score at 10 µM; 0.54% of 310,000 active; AID 2239;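 active means fluorescence ratio B-score at least 3 SD of library B-scores, with initial fluorescence B-score within 3 of them, cut at about 5.3 in these data; same plate scores as AID 2156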;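 further: B-score of peak minus minimum over baseline fluorescence ratio after K+ and Tl+ stimulus; positive B-score means potentiation of KCNQ2 with more thallium influx and brighter signal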
Numbers stand for hits; 0 = inactive; - = no result given.

SMILES	KCNQ2 inh	KCNQ2 pot
CCn1c(C(=O)N2CCCC(C(=O)O)C2)cc2sccc21 (centres undefined)	0	0
O=C(Nc1cc(Sc2nc3ccccc3s2)cc([N+](=O)[O-])c1)c1ccccc1F	-6	0
CCOC(=O)CNC(=O)C12CC3CC(CC(C3)C1)C2	0	0
CCCn1nc(NC(=O)COC)c2cc3cccc(C)c3nc21	0	-
Cc1nnc(Sc2cc(C(=O)NC3CC3)c3ccccc3n2)s1	0	0
Cc1ccc(N(C(=O)c2ccccc2Cl)C2=NC(C)CS2)c(C)c1 (centres undefined)	-6	0
O=c1c2sccc2n(Cc2cccc(F)c2)c(=O)n1-c1ccc(F)cc1	0	-
O=C(c1ccco1)N1CCN(C(=S)Nc2ccccc2C(F)(F)F)CC1	0	0
CN1CCN(C(=S)NC(=O)c2ccccc2Br)CC1	0	-
O=c1c2c3c(sc2ncn1/N=C/c1ccc([N+](=O)[O-])o1)CCCC3	0	-
O=C(Nc1ccccc1Cl)c1ccccc1Cl	0	-
COc1ccccc1CN1C(=O)CN(C2CCCCCC2)C(=O)C1c1ccc(F)cc1 (centres undefined)	-6.14	0
Cc1nc2c(-c3ccc(F)cc3)c(C)nn2c(C)c1CCC(=O)N1CCC(Cc2ccccc2)CC1	-6.1	0
O=C(Oc1ccc(-c2nnco2)cc1)C1CCN(C(=O)c2ccc(F)cc2)CC1	0	0
CCNC(=O)c1ccccc1SCc1ccccc1	-7.4	0
CCOC(=O)c1sc(Nc2nc3c(OC)cccc3s2)nc1C	0	0
Cc1ccc(S(=O)(=O)Oc2ccc(/C=C3/N=C(c4ccccc4)OC3=O)cc2)cc1	-7.4	0
CC(=O)N(CCC(c1ccco1)C(C)C)Cc1ccc(Cl)cc1 (centres undefined)	0	-
Cc1ccccc1-n1nc2c(c1NC(=O)/C=C\c1ccc3c(c1)OCO3)CSC2	-6.7	0
O=C(c1ccccc1)n1ccc(-c2cccs2)n1	0	8.6
C=CCN(CC=C)C(=S)NC(=O)c1ccc([N+](=O)[O-])cc1	0	7.2
CN(C(=O)c1ccc(Cl)c([N+](=O)[O-])c1)C1(C)CCS(=O)(=O)C1 (centres undefined)	0	0
CCOc1ccc(N2CC(C(=O)NCc3ccc4c(c3)OCO4)CC2=O)cc1 (centres undefined)	0	0
Fc1ccc(NC(=S)Nc2nccs2)cc1	0	7.32
COc1ccccc1CCNC(=O)c1ccc(Br)s1	-6.3	0
SMILES	KCNQ2 inh	KCNQ2 pot
Cc1cccnc1Nc1nc(-c2ccccc2)cs1	-7.83	0
COc1ccc(C(=O)NC(=S)Nc2ccc(N3CCOCC3)c(Cl)c2)cc1[N+](=O)[O-]	0	0
COc1cc(C2(c3ccc(O)c(OC)c3)C(=O)Nc3c(C)cc(Br)cc32)ccc1O	0	-
CC(=O)c1c(C)[nH]c(C(=O)Nc2cccc(C(F)(F)F)c2)c1C	0	0
CCN(C(=O)c1cc2c(=O)[nH]c3ccc(C)cc3c2s1)c1ccccc1C	0	0
Cn1c(Cc2cccs2)nnc1SCC(=O)N1CCCc2ccccc21	0	-
COc1ccc(-c2nc(NC(=O)c3[nH]c(C)c(C(C)=O)c3C)sc2C)cc1	-6.5	0
Cc1ccccc1NC(=O)OCCN1CCN(Cc2ccccc2)CCC1=O	-6.3	0
COc1ccc(CN(CC(=O)NCc2ccccc2)C(=O)CCC(=O)Nc2ccccn2)cc1	0	0
C/C(=N\NC(=O)Cc1ccc(Cl)cc1)c1cccc(NC(=O)c2cccnc2)c1	0	-
S=C(NC1CCCCCC1)NC1CCCC1	0	0
O=C(NC1CCCCC1)C(c1ccc(F)cc1)N(C(=O)c1csnn1)C1CC1 (centres undefined)	0	-
Clc1ccc(CNc2ccccc2NCc2ccc(Cl)nc2)cn1	0	-
C=CCn1c(COc2ccc(Cl)cc2)nnc1SCC(=O)N/N=C/c1cccc(O)c1	0	0
COCCn1cc(C(=O)N2CCCC(C)C2)c2c3ccccc3n(C)c2c1=O (centres undefined)	-6.6	0
Cc1onc(-c2ccc(Cl)cc2)c1-c1ccnc(SCC(=O)Nc2ccc(C(C)C)cc2)n1	-5.6	0
COc1ccc(C(=O)NCCc2cnc[nH]2)cc1OC	0	-
CCn1c(SCC(O)c2ccccc2)nnc1-c1ccccc1 (centres undefined)	0	0
COc1cccc(NC(=O)CCN2C(=O)C3CC=CCC3C2=O)c1 (centres undefined)	0	-
COc1cccc(CN(C(=O)COc2ccc(Cl)cc2)C2CCS(=O)(=O)C2)c1 (centres undefined)	0	-
CN(C)CCn1c(=N)n(CC(O)c2ccc(Cl)c(Cl)c2)c2ccccc21 (centres undefined)	0	0
COC(=O)c1cc(-c2ccc3c(c2)OCO3)nc2ccccc12	0	0
Cc1cc(C)c(S(=O)(=O)c2cccc(Cl)c2)c(Cl)n1	0	-
CC(C)Cc1nc(SCC(=O)N2CCOCC2)c2c(=O)n(C)c(=O)n(C)c2n1	0	0
CCOC(=O)C1=NN(C(=O)c2ccc(OC)cc2)C(O)(c2ccc(Cl)cc2)C1 (centres undefined)	0	16
SMILES	KCNQ2 inh	KCNQ2 pot
CCN(CC)S(=O)(=O)c1cccc(-c2nnc(-c3ccc(C)cc3)o2)c1	0	-
O=C(CCCCCn1nnc2ccccc2c1=O)Nc1ccccc1Cl	0	0
CCCc1ccc(OC(=O)c2ccc(O)cc2Cl)cc1	0	-
O=C(CSc1nnc(-c2ccc(Cl)cc2)o1)N1CCOCC1	0	0
COc1cccc(CNC(=O)N2CCN(c3ccccc3Cl)CC2)c1	0	0
CC(C)N=c1cc2n(-c3ccc(Cl)cc3)c3ccccc3nc-2cc1Nc1ccc(Cl)cc1	-8	0
CCOC(=O)c1c(N2C(=O)C3C4C=CC(C4)C3C2=O)sc2c1CCC(C)C2 (centres undefined)	0	6.7
Cc1cccc(C(=O)N(c2ccccn2)C(C)c2ccco2)c1 (centres undefined)	0	-
COc1cccc(CN2CCCC(C(=O)c3ccc4c(c3)OCO4)C2)c1O (centres undefined)	0	-
CCCCCCCCCCn1c2c(c(=N)c3c1CCC3)CCC2	0	32
O=C(Cc1ccccc1)Nc1nccs1	0	0
CC(CCc1ccccc1)NC(=O)Cc1ccccc1 (centres undefined)	0	-
O=Nc1c(O)n(Cc2ccc(Cl)cc2Cl)c2ccccc12	-8	0
COc1ccc(NC(=O)C(=O)NNC(=O)c2cccs2)cc1	0	0
CCOC(=O)c1c(-n2cccc2)sc2c1CCCC2=O	0	0
CCOC(=O)C1CCN(C(=O)CN2C(=O)COc3ccc(C(C)(C)C)cc32)CC1	0	0
COc1ccc(C(C)=O)cc1CSc1nc2ccccc2c(=O)n1-c1cccc(C)c1	-6.7	0
Cn1nc(-c2ccccc2)c(C#N)c1Sc1cccc(Cl)c1	-8.1	0
COc1cc(O)cc2c1[C@@H]1Oc3c(ccc(O)c3CC=C(C)C)[C@@H]1CO2	-6.46	0
O=C(CCSc1nc(-c2ccco2)cc(C(F)(F)F)n1)N1CCN(c2ccccn2)CC1	0	-
O=C(NC1CCCCC1)NC1C2CC3CC(C2)CC1C3 (centres undefined)	0	0
COc1cccc2cc(C(=O)OCc3ccccc3)c(=O)oc12	0	-
CCCC(C(=O)NC1CCCC1)N(CC1CCCO1)C(=O)CNS(=O)(=O)c1ccccc1 (centres undefined)	0	0
